Records with an inconclusive call do not appear. The source made the active and inactive calls. Calls follow the shape of the dose curve; as a rule, active = well fitted activation curve with a large enough effect; inconclusive = small, poorly fitted or top-dose-only effect; inactive = no such curve, though single readings can be large or run the other way.
What follows are compounds tested against Cellular tumor antigen p53 (Homo sapiens) (UniProt P04637) (assay: Primary qHTS for small molecule compounds that upregulate eGFP-tagged delta133p53alpha (in N-terminal) cells. (AID 2060322; also: nearly all actives have a fitted effect of over 75% in size;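 as to activation: series mostly up to about 56 µM; 0% = DMSO vehicle and 100% = reference activator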)). Conditions: NCI-H358 eGFP-delta133p53alpha fluorescence, 24 h; activation: hits give high values.
Sequence of Cellular tumor antigen p53 (Homo sapiens) (P04637 whole entry, looked up): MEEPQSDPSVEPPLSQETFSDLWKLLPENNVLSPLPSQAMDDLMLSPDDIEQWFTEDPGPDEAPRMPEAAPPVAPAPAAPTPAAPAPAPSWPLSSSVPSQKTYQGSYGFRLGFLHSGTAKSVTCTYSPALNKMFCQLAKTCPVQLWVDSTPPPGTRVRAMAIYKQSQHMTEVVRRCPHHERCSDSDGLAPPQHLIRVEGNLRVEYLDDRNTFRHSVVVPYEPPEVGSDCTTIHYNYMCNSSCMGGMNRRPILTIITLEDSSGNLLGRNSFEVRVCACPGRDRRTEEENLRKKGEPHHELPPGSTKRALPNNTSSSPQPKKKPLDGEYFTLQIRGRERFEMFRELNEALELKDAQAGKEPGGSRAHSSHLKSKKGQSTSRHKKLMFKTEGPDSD
In short: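 NCI-H358 cells pre-induced 24 h with 10 ng/ml doxycycline to express N-terminal eGFP-delta133p53alpha, then dosed 24 h at 37C without doxycycline; fixed, Hoechst-stained, GFP intensity by laser scanning cytometry, normalized to DMSO (0%) and 57.5 uM 5-azacytidine (100%).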
For `O=C(Cn1ccnc1[N+](=O)[O-])NCc1ccccc1`, the activation was -10.9% (inactive). For `CCN(CC)CCOC(=O)C(c1ccccc1)c1ccccc1`, the activation was -8.47% (inactive). `C[C@H]1C[C@@H]2[C@@H]([C@@H](O)C[C@@]3(C)[C@H]2CC[C@]3(O)C(=O)CO)[C@@]2(C)C=CC(=O)C=C12` was tested, and the activation was -16.2% (inactive). For `CCOC(=O)N1CCN([N+]([O-])=NOc2ccc([N+](=O)[O-])cc2C#N)CC1`, the activation was 12.2% (inactive). With `CN1CCN(C2=Nc3cc(F)ccc3Cc3ccccc32)CC1` the activation was -11.9% (inactive). For `CN(C)CC/C=C1\c2ccccc2Sc2ccc(Cl)cc21`, the activation was 0% (inactive). In the case of `COc1ccc2cc(CCC(C)=O)ccc2c1`, the activation is reported as -16.4% (inactive). In the case of `O=C(O)C(Cc1cc(I)c(O)c(I)c1)c1ccccc1` (stereo not given), the activation is reported as -19.8% (inactive). In the case of `COC1=C(OC)C(=O)C(CC=C(C)CCC=C(C)CCC=C(C)CCC=C(C)CCC=C(C)CCC=C(C)CCC=C(C)CCC=C(C)CCC=C(C)CCC=C(C)C)=C(C)C1=O`, the activation is reported as 0.831% (inactive). For `O=C1OC2(c3ccccc31)c1cc(I)c(O)c(I)c1Oc1c2cc(I)c(O)c1I`, the activation was -36.8% (inactive). With `CCCCN1CCCC1C(=O)Nc1c(C)cc(C)cc1C` (stereo not given) the activation was 27.6% (inactive). For `O=C1CCc2ccccc2O1`, the activation was -6.7% (inactive). `C1N2CN3CN1CN(C2)C3` was tested, and the Potency was 27.6 µM (active). In the case of `Nc1ccc2c(c1)CN1C(=O)c3ccccc3C1=N2`, the Potency is reported as 0.0601 µM (active). `C=C1C[C@H]2[C@@H]3C=C(C)C4=CC(=O)CC[C@]4(C)[C@H]3CC[C@]2(C)[C@@]1(OC(C)=O)C(C)=O` was tested, and the activation was -0.837% (inactive). In the case of `COc1cc(C)nc(-n2nc(C)cc2OC)n1`, the activation is reported as -12.6% (inactive). `O=C(CCCN1CCC(O)(c2ccc(Br)cc2)CC1)c1ccc(F)cc1` was tested, and the activation was 3.35% (inactive). In the case of `C[C@H](N)C(=O)N[C@@H](C)C(=O)NC1[C@H]2CN(c3nc4c(cc3F)c(=O)c(C(=O)O)cn4-c3ccc(F)cc3F)C[C@@H]12` (stereo not given in full), the activation is reported as -33.3% (inactive). With `CC(=O)[C@@]1(O)CC[C@H]2[C@@H]3C[C@H](C)C4=CC(=O)CC[C@]4(C)[C@H]3CC[C@@]21C` the activation was -5.86% (inactive). `C[C@@H]1CCC[C@H](C)N1` was tested, and the activation was 8.37% (inactive). For `C[C@@H]1C[C@H]2[C@@H]3C[C@H](F)C4=CC(=O)C(Cl)=C[C@]4(C)[C@@]3(F)[C@@H](O)C[C@]2(C)[C@@]1(O)C(=O)CO`, the activation was -14.1% (inactive). For `C[C@]12CCC(=O)C=C1C=C[C@@H]1[C@@H]2CC[C@@]2(C)[C@H]1CC[C@@]21CCC(=O)O1`, the activation was -33.3% (inactive). In the case of `NCC[C@H](O)C(=O)N[C@@H]1C[C@H](N)[C@@H](O[C@H]2O[C@H](CN)[C@@H](O)[C@H](O)[C@@H]2O)[C@H](O)[C@@H]1O[C@H]1O[C@H](CO)[C@@H](O)[C@H](N)[C@@H]1O`, the activation is reported as -2.51% (inactive). With `CC(=O)c1cc2ccccc2s1` the activation was 6.21% (inactive). `CC(=O)N(CC(=O)N(C)C)c1ccccc1` was tested, and the activation was -7.53% (inactive). In the case of `COc1ccc(C=CC(=O)Nc2ccccc2C(=O)O)cc1OC`, the activation is reported as 5.12% (inactive). In the case of `O=C(O)[C@H](CC(=O)N1C[C@@H]2CCCC[C@H]2C1)Cc1ccccc1`, the activation is reported as -15.3% (inactive). In the case of `CN(C)CCN1C(=O)c2ccccc2N(C)c2ccccc21`, the activation is reported as 7.34% (inactive). With `CCCCCCCC(=O)OCC(O)CO` (stereo not given) the activation was -14.2% (inactive). In the case of `O=C1OC(CN2CCOCC2)CN1/N=C/c1ccc([N+](=O)[O-])o1` (stereo not given), the activation is reported as 5.02% (inactive). `NC(CO)(CO)CO` was tested, and the activation was -22% (inactive). In the case of `O=C(O)[C@@H]1[C@H]2C[C@H]3c4[nH]c5ccccc5c4CCN3C[C@@H]2CC[C@@H]1O`, the Potency is reported as 3.09 µM (active). In the case of `O=c1[nH]c(=O)n([C@H]2C[C@@H](O)[C@@H](CO)O2)cc1C=CBr`, the activation is reported as 11.1% (inactive). With `Cc1c[nH]c2ccccc12` the activation was 17.6% (inactive). In the case of `CO[C@H]1C=CC=C(C)C(=O)NC2=CC(=O)C(NCCN(C)C)=C(C[C@@H](C)C[C@H](OC)[C@@H](O)[C@@H](C)C=C(C)[C@@H]1OC(N)=O)C2=O`, the activation is reported as 14.6% (inactive). For `Nc1ccccc1NC(=O)CCCCCCC(=O)Nc1ccccc1`, the activation was -13.4% (inactive). `CN(C)CCN(Cc1ccccc1)c1ccccn1` was tested, and the activation was 24.3% (inactive). For `COc1cc(O)cc(O)c1`, the activation was -1.67% (inactive). For `NC(=O)C1(N2CCCCC2)CCN(CCCC(=O)c2ccc(F)cc2)CC1`, the activation was 14.2% (inactive). In the case of `Cc1cccc(C=NNc2cc(N3CCOCC3)nc(OCCc3ccccn3)n2)c1`, the activation is reported as -13.3% (inactive).

— PubChem BioAssay (NCATS)
Potency is read from the fitted curve at half-maximal effect.
